# Results published in PubChem BioAssay (NCI).
# About 79,000 compounds went through this panel and 15% of them were active in at least one assay; those are over-represented in the sample as a whole. The source made the active and inactive calls. No stated cut-off is given here; in the data, active means growth inhibition above about 70%; inactive means the rest.
# Assay: NCI Yeast Anticancer Drug Screen. Data for the rad18 strain (AID 177)
# Settings: S. cerevisiae rad18 mutant growth inhibition, stronger effect = higher value
# Description: Growth inhibition of yeast strains with defined genetic alterations is measured as a screen for potential anti-cancer activity. Selected strains with alterations in DNA damage repair or cell cycle control were exposed to compounds and growth inhibition was measured relative to vehicle treated controls. The strain used in this assay is rad18
Structure (SMILES),growth inhibition (at 1.2 µM),growth inhibition (at 3.7 µM),growth inhibition (at 11.0 µM),growth inhibition (at 33.0 µM),growth inhibition (at 100.0 µM)
CN(C)c1ccc(C(c2ccc(Cl)cc2)c2ccc(N(C)C)cc2)cc1,94% (active),98% (active),97% (active),90% (active),83% (active)
CN(NC(=O)/C(=C/C=C/c1ccccc1)NC(=O)c1ccccc1)C1=C(Cl)C(=O)[N+](c2ccccc2)=CC1,1% (inactive),26% (inactive),77% (active),90% (active),87% (active)
CCOC(=O)/C(O)=C(/C=N/C(=S)Nc1c(CC)cccc1CC)C(=O)OCC,-4% (inactive),-8% (inactive),8% (inactive),46% (inactive),62% (inactive)
O=C1c2ccc(O)cc2C(=O)c2c(O)ccc(O)c21,6% (inactive),17% (inactive),88% (active),94% (active),89% (active)
O=C1C(Br)=CC(Br)(Br)C=C1Br,-4% (inactive),-13% (inactive),26% (inactive),95% (active),98% (active)
O=C(c1c(F)c(F)c(F)c(F)c1F)c1c(F)c(F)c(F)c(F)c1F,28% (inactive),56% (inactive),92% (active),96% (active),93% (active)
CCCCOc1ccc(Nc2c3ccccc3nc3ccccc23)cc1,-9% (inactive),-9% (inactive),89% (active),99% (active),75% (active)
O=Cn1c2ccccc2c2ccccc21,-41% (inactive),-32% (inactive),-26% (inactive),-21% (inactive),65% (inactive)
